Screens deposited in PubChem by Center for Chemical Genomics, University of Michigan.
Dicer processing = inhibitors of human Dicer processing of pre-microRNA; z-score at 25 µM; cat-ELCCA pre-miR-21 Dicer processing, chemiluminescence; active compounds read high; actives 6% (n = 47,000); Q9UPY3; in the data active = z-score above about 3, passing the limit was not always enough;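 note: plate controls were vehicle for no effect and no enzyme for full effect; higher signal means more uncleaved substrate so more Dicer inhibition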
Numbers without * were called inactive; ! = a repeat was not active. The sample as a whole holds a higher share of hits than the screen did.

SMILES | Dicer processing
CCCc1n(CC(O)COc2cccc(OC)c2)c2ccccc2[n+]1C (stereo unspecified) | -0.34
CC(C)(C)c1cc2nc(C(F)(F)F)cc(NNC(=O)c3ccccc3)n2n1 | 6.7*
C=CCn1c(SCC(=O)NNC(=S)NC)nnc1-c1ccccc1 | 0.18
O=C1c2oc3ccccc3c(=O)c2C(c2ccc(O)cc2)N1Cc1ccccc1 (stereo unspecified) | 0.61
COc1ccc2c(=O)c(-c3ccc(Cl)cc3)c(C(F)(F)F)oc2c1 | -0.51
O=C1CC(c2ccco2)CC2=C1C(c1ccco1)Nc1ccccc1N2 (stereo unspecified) | 1.2
COc1ccc(-c2cc(-c3ccccc3)n3ncnc3n2)cc1 | -0.22
CCC(C)OC(=O)C1=C(C)NC2=C(C(=O)CC(c3ccccc3)C2)C1c1cccc(OC)c1OC (stereo unspecified) | 0.77
Cc1cccc(Nc2nc(-c3ccncc3)cs2)n1 | 2.1
CCc1ccc(CN2CCC(N3CCN(CCO)CC3)CC2)cc1 | 0.59
CCCCCCn1c(C(C)O)nc2ccccc21 (stereo unspecified) | -0.51
O=c1c2c(n3nnnc3n1Cc1ccccc1)-c1ccccc1CC21CCCCC1 | 3.2*
O=c1/c(=C/c2ccc(F)cc2)sc2nc3ccccc3n12 | 1
FC(F)(F)c1nc2ccc(Cl)cc2[nH]1 | 1.2
Cc1ccc(S(=O)(=O)c2cc(C(F)(F)F)cc(C(F)(F)F)c2)cc1 | 0.23
CSc1sc(C)cc1C1C(C#N)=C(N)N(c2cccnc2)C2=C1C(=O)CC(c1ccccc1)C2 (stereo unspecified) | 5.8*
Cc1cc(Cl)cc2c1C(=O)/C(=C\c1cc(Br)cs1)S2 | 1
CCCCN1C(=O)C2(/C(=C(/O)c3ccc(Cl)cc3)C(=O)C(=O)N2CCCOC)c2ccccc21 (stereo unspecified) | 0.62
CCCc1[nH]nc2c1C(c1ccc(-c3ccccc3)cc1)C(C#N)=C(N)O2 (stereo unspecified) | -1.5
CS(=O)(=O)N(Cc1ccc(Cl)cc1)c1ncc(C(F)(F)F)cc1Cl | -0.74
CCOc1ccc(C2CC(c3ccc(OCc4ccccc4)cc3)n3nc(N)nc3N2)cc1 (stereo unspecified) | 0.25
S=C1C=C(N2CCCCC2)CC(c2cccs2)S1 (stereo unspecified) | 4.9*
Cc1ccc(Cl)cc1N1C(=O)CCC(C)(C)C1=O | 3.3*
CCN(CC)C(=O)c1sc2nc3c(cc2c1N)CCCCC3 | 0.28
Nc1ccc(O)c(-c2nc3ccc(N)cc3s2)c1 | -2.9
SMILES | Dicer processing
O=c1cc(NCCC2=CCCCC2)c2ccccc2o1 | 3.5*
O=C(O)CCCC(=O)Nc1cccc2cccnc12 | 0.9
Nc1cccc(-c2nc3ccccc3o2)c1 | 0.17
CC(C)c1nc2sc3c(NCCCO)ncnc3c2c2c1CCCC2 | -0.28
c1ccc(-c2cc3ccccn3c2)cc1 | 0.48
O=C(Nc1ccccc1Oc1ccc(Cl)cc1Cl)c1cc(Cl)sc1Cl | -0.24
Cc1ccc(C2N3CC4(C)CN2CC(C)(C3)C4)cc1 (stereo unspecified) | 3*
CCO/C=N\C1=C(C#N)C(c2ccc(OC)cc2)c2ccc3ccccc3c2O1 (stereo unspecified) | 0.62
CS(=O)(=NS(=O)(=O)NC(=O)Nc1cccc(C(F)(F)F)c1)c1ccccc1 (stereo unspecified) | 0.76
COC(=O)C1=C(C)NC(=O)C1CC(=O)O (stereo unspecified) | -0.04
NC(=S)Nc1ccc(C(F)(F)F)cc1 | -0.82
NC(=O)c1c(NC(=O)c2ccc(S(=O)(=O)N3CCCC3)cc2)sc2c1CCCC2 | 3.4*
CC(=O)Nc1c(-c2ccccc2)oc2ccccc2c1=O | 3.3*
Cc1onc(-c2ccccc2)c1C(=O)N1CCN(C(=O)c2c(-c3ccccc3)noc2C)CC1 | 0.71
O=C1Oc2ccc(Br)cc2CC1C(=O)N1CCCCC1 (stereo unspecified) | 8.3
C=CCn1c(-c2ccc(N)cc2)nc2ccccc21 | 1.5
CC(=O)Oc1ccc2oc(C)c(C(=O)OC(C)C)c2c1 | 0.44
O=C(Cn1nnc2sc3c(c2c1=O)CCCC3)Nc1ccccc1 | 0.74
CCOC(=O)C(=CN(C1=NCC(C)S1)c1ccc(F)c(Cl)c1)C(=O)OCC (stereo unspecified) | 0.68
Cc1ccc(-c2noc(/C=C/c3ccccc3Cl)n2)cc1 | -0.52
COc1ccc(C2N(S(=O)(=O)c3ccc(C)cc3)CCN2S(=O)(=O)c2ccc(C)cc2)cc1 | 3.7*
Cc1cc(C)c(C#N)c(Nc2ccccc2C)n1 | 0.71
CCSCCOC(=O)C1=C(C)NC2=C(C(=O)CC(c3cccs3)C2)C1c1ccccc1Cl (stereo unspecified) | 2.5
O=C(Nc1ccc(Cl)cc1)Nc1csc([N+](=O)[O-])c1 | -0.84
Cc1ccc(-c2nnc(-c3ccccc3)o2)cc1 | 2
SMILES | Dicer processing
Cc1noc(/C=C/c2ccc(N3CCCC3)cc2)c1[N+](=O)[O-] | 3.3*
O=S(=O)(c1ccc(Cl)cc1)N1c2ccccc2OC1c1ccc(Cl)c(Cl)c1 (stereo unspecified) | -0.04
Cc1cc2nc(-c3cccc(N)c3)oc2cc1C | 0.66
COc1ccccc1C1Nc2ccccc2NC2=C1C(=O)CC(c1ccccc1)C2 (stereo unspecified) | 1.7
CCOC(=O)c1ccc2c3c(onc13)-c1ccccc1C2=O | -1.1
O=C1NC(c2ccc3c(c2)OCO3)Nc2ccc([N+](=O)[O-])cc21 (stereo unspecified) | -1.6
O=C(CSc1nc2ccccc2[nH]1)N1CCc2ccccc21 | 3.1*
N[C@@H](Cc1ccccc1)c1nnc(SCc2cccc(Cl)c2)o1 | 0.47
Oc1ccccc1-c1nc(/C=C/c2ccccc2)no1 | 1.2
Cc1c(-c2nnnn2-c2ccccc2)cnc2ccccc12 | 0.57
CCOC(=O)N1CCN(c2nc(C)c3c(n2)CC(c2ccc(Cl)cc2)CC3=O)CC1 (stereo unspecified) | -0.43
COc1ccc(C2CC(=O)C3=C(C2)Nc2ccccc2NC3c2ccc(F)c(F)c2)cc1 (stereo unspecified) | 2.7
Cc1ccc(O)c(C2=Nc3ccccc3N=C(c3ccco3)C2)c1 | 4*
Cc1ccnc(NC(c2ccccc2F)c2ccc3cccnc3c2O)c1 (stereo unspecified) | 4.3
CCN(C(=S)Nc1c(C)cccc1Cl)c1ccccc1 | 0.1
CCOC(=O)CCc1ccc2c(c1)NC(c1cccc([N+](=O)[O-])c1)O2 (stereo unspecified) | -0.17
Cc1ccc(S(=O)(=O)Nc2cc(S(=O)(=O)c3ccc(C)cc3)c(O)c3cccnc23)cc1 | -0.59
COC(=O)c1cc(S(=O)(=O)C(C)C)c(S(C)(=O)=O)s1 | -0.98
Cc1cc(NCc2cccnc2)c2ncnn2n1 | 2.8
COC(=O)c1cc(=O)n2c(c1C(=O)c1ccc(Cl)cc1)SCC2 | 5.6*
CC1=C(C(=O)Nc2cc(C)ccn2)C(c2cccc(Br)c2)C2=C(CC(C)(C)CC2=O)N1 (stereo unspecified) | 0.42
O=C(O)CCSc1n[nH]c(=O)[nH]c1=O | 4.8*
N=S(c1ccc(Cl)cc1)c1cccs1 (stereo unspecified) | 0.78
Cc1cc(/C(N)=N/OC(=O)C(C)(C)C)cc(/C(N)=N/OC(=O)C(C)(C)C)c1 | 5.7
Cc1ccc(N2C(=O)CSC2c2ccc(Cl)c(Cl)c2)cc1Cl (stereo unspecified) | 5.6
SMILES | Dicer processing
NC(=O)c1cc[n+](CC2=C(C(=O)O)N3C(=O)[C@@H](NC(=O)[C@@H](c4ccccc4)S(=O)(=O)[O-])[C@H]3SC2)cc1 | 3.7*!
O=C(Nc1c(C(=O)c2ccc(F)cc2)oc2ccccc12)c1ccco1 | -0.64
COc1ccccc1N1CCN(C2CCN(S(=O)(=O)c3ccc(Cl)cc3)CC2)CC1 | 3.6*
COc1ccccc1C1Nc2nonc2NC2=C1C(=O)CC(C)(C)C2 (stereo unspecified) | -1.5
Cc1onc(-c2c(Cl)cccc2Cl)c1C(=O)Oc1cccc2cccnc12 | 1.1
Nc1nonc1-n1nnc(C(=O)O)c1-c1ccc(C2CCCCC2)cc1 | 0.92
COc1ccc(-c2cc3nccc(-c4cc(Cl)ccc4O)n3n2)cc1 | 5.2
COc1ccc(-c2cc(C(F)(F)F)n3ncnc3n2)cc1 | 0.32
